# FBA Mtb inh – Mtb fructose-bisphosphate aldolase inhibition; AID 588726; hit rate 2.3% among 360,000; inhibition, % at 1 µM; P9WQA3; purified M. tuberculosis FBA, fluorescence read-out; in the data active means inhibition above about 27%;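 further: 0% = vehicle and 100% = reference inhibitor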
# PriA SSB inh – blocks PriA binding to SSB C-terminal tail | AlphaScreen SSBct-PriA binding, biotinylated peptide | inhibition, % at 33 µM | hit rate 0.6% among 430,000; in the data active means inhibition mostly above about 37%, no sharp cut-off; inactive means mostly below about 20%;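 further: plate controls were negative control peptide for no effect and reference peptide for full effect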
# Rv3671c protease – inhibits the M. tuberculosis serine protease Rv3671c | P9WHR9 | inhibition, % at 5.96 µM | hit rate 0.048% among 320,000; in the data active means inhibition above about 38%;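 further: extracellular domain of Rv3671c used as enzyme; 0% = enzyme with DMSO and 100% = no enzyme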
# Mtb betalactam – beta-lactam sensitization of Mtb H37Rv; hit rate 0.27% among 330,000; inhibition, % at 25 µM; AID 434955; M. tuberculosis H37Rv growth with meropenem, percent inhibition; call rule not given here;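 further: growth measured after seven days incubation then overnight dye step; 0% = bacteria only wells and 100% = bacteria with antibiotic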
# GDH-TPI inh – GDH-TPI coupled enzyme inhibition counter-screen; GDH-TPI coupled enzyme counterscreen, NADH absorbance; inhibition, % at 4.8 µM; hit rate 1.2% among 360,000; in the data active means inhibition above about 30%;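 further: 0% = DMSO wells and 100% = wells lacking the enzyme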
# Mtb UGM inh – inhibitors of M. tuberculosis UDP-galactopyranose mutase | purified UGM, fluorescence polarization probe displacement | inhibition, % at 10 µM | hit rate 0.06% among 320,000 | AID 504406; in the data active means inhibition above about 10%, passing the limit was not always enough; inconclusive means no clear call, values can overlap the other calls
# Target sequence (P9WIQ1 whole entry, looked up): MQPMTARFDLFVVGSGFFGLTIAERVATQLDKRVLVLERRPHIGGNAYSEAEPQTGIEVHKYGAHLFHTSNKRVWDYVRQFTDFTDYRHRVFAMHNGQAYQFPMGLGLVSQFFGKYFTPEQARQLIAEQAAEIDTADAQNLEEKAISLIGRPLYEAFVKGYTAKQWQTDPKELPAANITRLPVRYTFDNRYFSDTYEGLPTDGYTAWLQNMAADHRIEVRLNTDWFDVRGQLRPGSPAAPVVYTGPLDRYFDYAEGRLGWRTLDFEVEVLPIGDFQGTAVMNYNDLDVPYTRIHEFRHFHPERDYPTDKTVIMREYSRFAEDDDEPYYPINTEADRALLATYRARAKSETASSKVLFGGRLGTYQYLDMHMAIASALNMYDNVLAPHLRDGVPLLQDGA
# * = called active by the depositor; i = inactive; ? = inconclusive; · = no result given; + = active, no number; ! = a repeat was not active. Only some compounds are listed: those with a hit (about 3.2% of all), similar ones and a draw of the others.
SMILES,FBA Mtb inh,PriA SSB inh,Rv3671c protease,Mtb betalactam,GDH-TPI inh,Mtb UGM inh
Fc1cccc(F)c1/C=N/Nc1ccccn1,0.2,·,-1.9,12.2,13.8,-2.5
Cc1ccc(C(C)C)c(OCC(=O)N=Nc2c(O)[nH]c3ccc([N+](=O)[O-])cc23)c1,·,15.0,·,·,·,·
CC(C)CCN1C(=O)CCc2cc(NC(=O)c3cccc(C(F)(F)F)c3)ccc21,·,-5.0,·,·,·,·
COc1cc2nc(N(CCN(C)C)C(=O)c3ccc4ccccc4c3)sc2cc1OC,5.6,39.0*!,-4.2,-2.1,10.3,-0.5
Cc1cc(C)c(Cn2cnc(-c3ccc([N+](=O)[O-])cc3)c2)c(C)c1,-2.5,50.3*,-11.9,3.7,5.0,1.5
CCn1cc(/C=C(\NC(=O)c2ccccc2F)C(=O)N2CCOCC2)c2ccccc21,-1.7,2.6,-0.2,5.0,30.8*,-2.2
O=C(NCC[C@H]1CCCCN1S(=O)(=O)c1cccs1)C(=O)NCc1ccccc1F,·,-10.0,·,·,·,·
CCOc1cc(C=NNC(=O)CNc2ccc(C)cc2)ccc1OC(=O)c1ccccc1,·,0.5,·,·,·,·
Cc1cccc(C)c1NC(=O)COC(=O)c1c2c(nc3ccccc13)/C(=C\c1ccc3c(c1)OCO3)CCC2,2.4,-3.0,3.0,-2.4,12.6,19.0*
CSc1ccc(C2NN=C(c3ccccc3)S2)cc1 (centres undefined),46.1*,-1.8,-1.1,-5.4,6.9,0.5
Cc1ccc(C2=NOC3(CC(=O)N(c4ccccc4)C3=O)C2)cc1 (centres undefined),0.8,-7.4,-0.6,3.8,9.6,1.2
Cc1ccccc1N(CC(=O)NC1CCCC1)C(=O)C1(C)CC(=O)N=C2C=CC(Cl)=CN21 (centres undefined),155.0*,0.7,-5.8,0.0,8.1,0.5
FC(F)(F)c1ccccc1C1=CC(c2ccccc2)n2ncnc2N1 (centres undefined),15.1,-0.3,1.6,-4.5,3.1,2.0
Cc1c(NC(=O)C(C)NCC2CCCO2)c(=O)n(-c2ccccc2)n1C (centres undefined),+,-16.7,0.6,-9.5,6.8,-0.8
CC(=O)c1ccc(Nc2nc(C(C)N)cs2)cc1 (centres undefined),-5.4,·,·,·,31.2*,·
CCOC(=O)C[n+]1ccc2c([nH]c3ccccc32)c1C,134.9*,12.5,-1.5,-1.9,3.5,-1.2
CC1(C)CC(=O)C2=C(C1)NC(Nc1nc3ccccc3o1)=NC2c1ccccn1 (centres undefined),-2.0,-5.9,3.8,90.8,44.4*,1.0
O=C1NCC2=C1C(c1ccccc1)Nc1ccccc1N2 (centres undefined),5.5,7.0,-3.1,-1.9,31.7*,1.1
Oc1ccccc1C=NN1CCN(c2ccccn2)CC1,·,4.4,·,·,·,·
Cn1ccc(/C=N/N=C2/NC(=O)CS2)n1,-1.4,·,2.5,30.8,46.2*,6.7
COc1cc(C2C3CN(C)CC=C3C(C#N)=C(N)C2(C#N)C#N)ccc1OC(C)C (centres undefined),1.6,4.0,0.2,?,19.3,1.0
CCn1cc(C(=O)O)c(=O)c2cc(F)c(N3CCN(C(=S)NC(=O)c4ccccc4Cl)CC3)cc21,2.5,6.4,-4.3,97.2,11.1,-1.8
NC(=O)c1ccc2nc(-c3ccccc3)c(-c3ccccc3)nc2c1,14.6,-5.0,-10.6,5.4,23.0,0.7
O=C(C[n+]1ccccc1)NN=Cc1ccc(Br)cc1,·,-13.1,·,·,·,·
COC(CNC(=O)c1coc2nc3ccccc3nc12)OC,120.1*,14.1,-8.8,6.8,29.1,-0.1
SMILES,FBA Mtb inh,PriA SSB inh,Rv3671c protease,Mtb betalactam,GDH-TPI inh,Mtb UGM inh
CN1N=C2c3ccccc3CCC2C1c1ccc(F)cc1 (centres undefined),0.2,-1.0,4.7,-3.9,0.0,3.2
Nc1nc(NCCOCCO)nc(NCC2CCCO2)c1[N+](=O)[O-] (centres undefined),-1.3,-18.0,2.9,1.7,42.9*,-1.0
O=C(CC1S/C(=N/N=C/c2c[nH]c3ccccc23)NC1=O)Nc1ccccc1 (centres undefined),-3.6,·,-4.0,-1.3,47.4*,-3.6
Cc1cccnc1NCc1ccc(O)c2ncccc12,-2.7,57.0*,-1.1,73.5,-7.3,-3.8
COc1ccc2[nH]c3c(=O)n(CCc4ccccc4)cnc3c2c1,94.7*,-2.5,7.3,-3.0,14.2,0.2
O=C1NC(=O)C(=CC=Cc2ccccc2)S1,-1.9,·,·,·,37.7*,·
Cc1ccc2nc(NC(=O)CSc3nnc4[nH]c(=O)c5c(n34)CCCC5)sc2c1,·,-16.0,·,·,·,·
CCc1cccc2c(/C=N/NC(=O)c3cccc(S(=O)(=O)Nc4ccccc4Cl)c3)c[nH]c12,4.3,·,11.2,47.0,36.9*,1.1
COc1ccc(Br)c(C(=O)NCC(O)Cn2ccccc2=O)c1 (centres undefined),·,-10.0,·,·,·,·
CCn1nccc1C(=O)Nc1nc(-c2ccc(Cl)cc2Cl)cs1,·,-5.0,·,·,·,·
CNC(=S)NN=Cc1ccc(N(C)C)cc1,·,-0.9,·,·,·,·
N=C1SC2CS(=O)(=O)CC2N1c1ccc(OC(F)(F)F)cc1 (centres undefined),·,-7.0,·,·,·,·
Cc1oc(-c2ccc(Cl)cc2)nc1CSc1nc(-c2ccncc2)cc(=O)[nH]1,·,-8.0,·,·,·,·
Oc1ccc(C(=Nc2ccccc2)c2ccccc2)c(O)c1,-2.0,-17.6,·,·,44.9*,·
O=C(Cc1n[nH]c(=O)[nH]c1=O)NN=Cc1ccccc1,·,-9.7,·,·,·,·
COc1cc(COCC2CCN(C(=O)c3cccc(C(F)(F)F)c3)CC2)cc(OC)c1,·,-22.0,·,·,·,·
O=C(NN=Cc1cccnc1)c1cc(-c2ccccc2)nc2c(Cl)cccc12,·,1.5,·,·,·,·
O=C(O)c1ccc(-n2cccc2/C=C2/NC(=O)N(c3cccc(Cl)c3)C2=O)cc1,2.3,2.4,·,·,7.9,·
CC(C)n1c(=NC(=O)c2ccco2)c(C#N)cc2c(=O)n3ccccc3cc21,+,-27.3,-3.6,-23.4,4.8,-0.9
O=C(O)COc1ccccc1/C=N/NC(=O)CNC(=O)c1ccc(F)cc1,-5.7,i,8.1,-3.7,15.2,2.1
CC1CCN(C(=O)CSCC(=O)O)CC1,150.5*,9.3,0.4,5.4,-8.0,-1.1
CC(=O)c1cccc(NC(=O)CSc2nnc3cc(C)c4ccccc4n23)c1,·,3.0,·,·,·,·
COc1cc(C(=O)NCCCn2ccnc2)cc(OC)c1OC,0.2,-1.0,3.3,-4.2,6.5,1.2
O=C(O)c1cccc2c1C(=O)c1ccc(-c3ccc(OC(F)(F)F)cc3)cc1S2(=O)=O,2.2,-2.6,3.6,4.3,31.8*,3.5
O=C(N/N=C/C=C/c1ccccc1)c1cc(C2CC2)[nH]n1,-0.9,i,7.0,-3.6,66.9*,-1.8
SMILES,FBA Mtb inh,PriA SSB inh,Rv3671c protease,Mtb betalactam,GDH-TPI inh,Mtb UGM inh
CCOC(=O)c1c(NC(=O)c2ccc(Cl)cc2)sc2c1CCCC2,·,-2.0,·,·,·,·
Cc1cn(C(=O)c2ccccc2)c(=S)n1-c1ccc(Cl)cc1,0.0,-21.7,1.6,19.5,33.6*,-2.8
COc1ccccc1-c1nnc(NC(=O)C2CC(=O)N(c3ccc(F)cc3)C2)o1 (centres undefined),·,13.0,·,·,·,·
Cc1nc(N)sc1C(=O)N/N=C/c1ccccc1[N+](=O)[O-],2.5,·,-2.0,4.9,22.1,3.2
CCOc1ccccc1NC(=O)CSc1nnc(-c2ccco2)n1Cc1ccco1,-1.1,-2.9,1.4,-15.4,10.3,0.9
O=C1CC(N2CCN(c3ccc(C(=O)c4ccc(F)cc4)cc3)CC2)C(=O)N1 (centres undefined),1.9,-4.0,-4.7,4.0,47.6*,-0.3

# Assay outcomes (PubChem)
